# Where a chain is given by its changes, count along the chain named.
# Legend:
# Assay in all cases: protein-binding microarray (PBM); PBM: ~300 nM protein, 6 mM HEPES pH 7.8, 80 mM KCl, 0.5 mM EDTA, 0.5 mM EGTA, 6% glycerol, 35 ng/ul poly-dIdC, 1% milk, 1 h, room temperature; Ap Aiptasia and Nv Nematostella (sea anemones) / Co Capsaspora / Aq Amphimedon (sponge) / Dm Drosophila / Hu human; RHD is the Rel homology domain; high values mean tight binding
# Details in all cases: dsDNA, one strand shown
# [1] = biological target: T1, GST-Nv-NF-kB (Cys allele) (Nematostella vectensis, UniProt E5G601 2-411)
# T1 sequence: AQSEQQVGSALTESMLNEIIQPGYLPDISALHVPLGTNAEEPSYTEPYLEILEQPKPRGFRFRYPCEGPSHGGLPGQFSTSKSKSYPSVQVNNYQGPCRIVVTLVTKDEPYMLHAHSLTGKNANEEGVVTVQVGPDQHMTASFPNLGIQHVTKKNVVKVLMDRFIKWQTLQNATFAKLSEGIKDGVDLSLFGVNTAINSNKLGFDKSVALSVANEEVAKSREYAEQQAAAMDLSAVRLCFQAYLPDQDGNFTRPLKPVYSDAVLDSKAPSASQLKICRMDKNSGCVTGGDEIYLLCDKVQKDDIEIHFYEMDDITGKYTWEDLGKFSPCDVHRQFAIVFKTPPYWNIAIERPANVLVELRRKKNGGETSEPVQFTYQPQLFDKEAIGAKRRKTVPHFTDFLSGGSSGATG
# [2] = biological target: T2, GST-Nv-NF-kB (Ser allele) (Nematostella vectensis, UniProt A7UNT2 2-411)
# T2 sequence: T1 sequence with Q21R, C66S, S207N, E215Q, V217A, E225K, A268E, D399E
# GST-Co-NF-kB = biological target: T3, GST-Co-NF-kB (Capsaspora owczarzaki, UniProt F1ARL5 200-546)
# T3 sequence: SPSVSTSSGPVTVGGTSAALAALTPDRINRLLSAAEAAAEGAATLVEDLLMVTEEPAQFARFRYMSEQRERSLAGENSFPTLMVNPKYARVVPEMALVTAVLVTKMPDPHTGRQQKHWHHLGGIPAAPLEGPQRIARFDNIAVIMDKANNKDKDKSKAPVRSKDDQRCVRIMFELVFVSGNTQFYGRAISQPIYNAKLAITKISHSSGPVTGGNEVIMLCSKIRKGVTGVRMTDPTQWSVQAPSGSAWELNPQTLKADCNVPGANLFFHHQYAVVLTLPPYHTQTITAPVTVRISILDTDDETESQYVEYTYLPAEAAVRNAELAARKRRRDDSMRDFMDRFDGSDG
# GST-Aq-NF-kB = biological target: T4, GST-Aq-NF-kB (Amphimedon queenslandica, UniProt A9Y5G7 2-389)
# T4 sequence: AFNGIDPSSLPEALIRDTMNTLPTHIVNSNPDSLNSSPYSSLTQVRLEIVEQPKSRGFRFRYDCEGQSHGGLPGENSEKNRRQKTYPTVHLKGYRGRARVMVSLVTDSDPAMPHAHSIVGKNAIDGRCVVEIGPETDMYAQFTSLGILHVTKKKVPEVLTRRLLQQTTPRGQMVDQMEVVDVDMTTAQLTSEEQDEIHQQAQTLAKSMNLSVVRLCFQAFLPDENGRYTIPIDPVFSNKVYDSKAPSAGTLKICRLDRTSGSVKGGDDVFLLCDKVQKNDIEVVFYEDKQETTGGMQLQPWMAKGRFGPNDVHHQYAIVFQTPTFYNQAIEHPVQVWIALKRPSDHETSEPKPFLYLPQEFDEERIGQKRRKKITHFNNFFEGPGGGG
# GST-Hu-p50 = GST-Hu-p50 (Homo sapiens, UniProt P19838 7-356)
# GST-Hu-p50, sequence (P19838 7-356): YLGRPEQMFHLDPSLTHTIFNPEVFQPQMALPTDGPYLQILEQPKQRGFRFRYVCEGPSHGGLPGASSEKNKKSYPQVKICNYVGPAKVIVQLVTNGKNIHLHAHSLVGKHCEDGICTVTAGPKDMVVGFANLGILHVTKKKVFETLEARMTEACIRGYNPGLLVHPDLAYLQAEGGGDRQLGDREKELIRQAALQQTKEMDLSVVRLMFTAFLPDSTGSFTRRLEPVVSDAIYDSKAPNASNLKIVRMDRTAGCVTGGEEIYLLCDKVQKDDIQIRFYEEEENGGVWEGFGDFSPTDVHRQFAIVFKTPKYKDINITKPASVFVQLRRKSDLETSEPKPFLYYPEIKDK
# GST-Dm-Relish = biological target: T5, GST-Dm-Relish (Drosophila melanogaster, UniProt Q94527 99-473)
# T5 sequence: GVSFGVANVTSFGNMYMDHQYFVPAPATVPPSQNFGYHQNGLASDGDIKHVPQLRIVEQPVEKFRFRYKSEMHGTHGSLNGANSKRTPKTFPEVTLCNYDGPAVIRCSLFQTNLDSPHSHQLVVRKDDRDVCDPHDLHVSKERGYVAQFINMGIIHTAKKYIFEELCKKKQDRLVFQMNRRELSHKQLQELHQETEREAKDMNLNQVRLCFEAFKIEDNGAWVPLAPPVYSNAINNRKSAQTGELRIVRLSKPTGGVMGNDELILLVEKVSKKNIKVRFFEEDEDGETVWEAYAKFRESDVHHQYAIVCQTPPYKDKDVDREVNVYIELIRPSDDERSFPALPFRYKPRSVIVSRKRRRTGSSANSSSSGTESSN
# GST-Ap-NF-kB RHD = biological target: T6, GST-Ap-NF-kB RHD (Exaiptasia pallida (Aiptasia), UniProt A0A913YAJ5 2-422)
# T6 sequence: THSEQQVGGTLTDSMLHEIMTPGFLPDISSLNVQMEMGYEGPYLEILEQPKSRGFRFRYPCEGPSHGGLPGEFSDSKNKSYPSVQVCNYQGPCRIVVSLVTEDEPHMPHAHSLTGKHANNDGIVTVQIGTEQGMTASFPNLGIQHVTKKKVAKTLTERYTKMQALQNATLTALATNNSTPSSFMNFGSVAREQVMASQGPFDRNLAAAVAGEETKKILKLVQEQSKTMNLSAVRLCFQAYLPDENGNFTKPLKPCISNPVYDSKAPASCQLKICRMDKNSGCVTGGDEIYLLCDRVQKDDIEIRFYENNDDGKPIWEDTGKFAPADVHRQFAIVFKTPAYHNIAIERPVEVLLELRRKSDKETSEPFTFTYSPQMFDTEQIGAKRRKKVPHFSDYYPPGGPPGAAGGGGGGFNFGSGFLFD
Sequence,binding signal [1] [z-score],binding signal [2] [z-score],binding signal (GST-Co-NF-kB) [z-score],binding signal (GST-Aq-NF-kB) [z-score],binding signal (GST-Hu-p50) [z-score],binding signal (GST-Dm-Relish) [z-score],binding signal (GST-Ap-NF-kB RHD) [z-score]
CCGATTAACATCAGTTGGGAAAATGATGTTAATCGGGTCTTGATTCGCTTGACGCTGCTG,3.62,4.31,2.64,1.77,2.33,–,–
CCGATTAACATCAGTTTCCCAAATGATGTTAATCGGGTCTTGATTCGCTTGACGCTGCTG,2.56,3.42,2.19,1.17,1.81,1.2,–
CCGATTAACATCAGGATTTGCCCTGATGTTAATCGGGTCTTGATTCGCTTGACGCTGCTG,1.25,–,–,3.5,1.37,–,–
CCGATTAACATCATAATGGGAAATGATGTTAATCGGGTCTTGATTCGCTTGACGCTGCTG,2.83,2.35,1.93,1.68,2.18,–,–
CCGATTAACATCAAATTTCCGGGTGATGTTAATCGGGTCTTGATTCGCTTGACGCTGCTG,–,1.31,1.32,1.44,1.02,–,–
CCGATTAACATCAGGTAAATACCTGATGTTAATCGGGTCTTGATTCGCTTGACGCTGCTG,2.06,3.12,–,4.2,2.11,4.77,–
CCGATTAACATCAAGGAATTTTCTGATGTTAATCGGGTCTTGATTCGCTTGACGCTGCTG,1.08,–,–,2.26,1.18,1.93,–
CCGATTAACATCAAAAAAATTCCTGATGTTAATCGGGTCTTGATTCGCTTGACGCTGCTG,1.23,1.22,–,2.87,1.79,3.84,–
CCGATTAACATCAAAATTTCCGGTGATGTTAATCGGGTCTTGATTCGCTTGACGCTGCTG,–,1.02,–,3.05,2.46,1.67,–
CCGATTAACATCATTCCGGGAAATGATGTTAATCGGGTCTTGATTCGCTTGACGCTGCTG,2.87,3.44,2.74,1.95,1.99,–,–
CCGATTAACATCAGTTTGGGAAATGATGTTAATCGGGTCTTGATTCGCTTGACGCTGCTG,2.49,2.26,2.36,1.19,1.46,–,–
CCGATTAACATCAGAAAATACCATGATGTTAATCGGGTCTTGATTCGCTTGACGCTGCTG,1.12,1.7,–,1.58,1.63,3.11,–
CCGATTAACATCAAAAAATTTCCTGATGTTAATCGGGTCTTGATTCGCTTGACGCTGCTG,–,1.31,–,2.22,2.27,2.34,–
CCGATTAACATCAGGTATTTTACTGATGTTAATCGGGTCTTGATTCGCTTGACGCTGCTG,–,2.63,–,1.93,2,4.67,–
CCGATTAACATCATGGGGCATGCTGATGTTAATCGGGTCTTGATTCGCTTGACGCTGCTG,–,–,–,1.06,–,–,1.18
CCGATTAACATCAGGAATAACCATGATGTTAATCGGGTCTTGATTCGCTTGACGCTGCTG,–,–,–,1.32,2.29,1.8,–
CCGATTAACATCAGGCATGCCCCTGATGTTAATCGGGTCTTGATTCGCTTGACGCTGCTG,1.59,–,–,4.39,–,–,2.6
CCGATTAACATCACGGAATTTCCTGATGTTAATCGGGTCTTGATTCGCTTGACGCTGCTG,–,–,–,4.83,1.38,1.89,–
CCGATTAACATCAGGCACTTCCCTGATGTTAATCGGGTCTTGATTCGCTTGACGCTGCTG,1.51,–,–,3.6,–,–,1.15
CCGATTAACATCAACGGGTCCCTTGATGTTAATCGGGTCTTGATTCGCTTGACGCTGCTG,1.84,–,–,2.73,–,–,2.6

Sequence,binding signal [1] [z-score],binding signal [2] [z-score],binding signal (GST-Co-NF-kB) [z-score],binding signal (GST-Aq-NF-kB) [z-score],binding signal (GST-Hu-p50) [z-score],binding signal (GST-Dm-Relish) [z-score],binding signal (GST-Ap-NF-kB RHD) [z-score]
CCGATTAACATCAGGACACTCCCTGATGTTAATCGGGTCTTGATTCGCTTGACGCTGCTG,2.51,–,–,5.35,–,–,1.81
CCGATTAACATCAGGAAAATTCCTGATGTTAATCGGGTCTTGATTCGCTTGACGCTGCTG,–,–,–,2.45,1.61,1.52,–
CCGATTAACATCAGGGGTCAGTATGATGTTAATCGGGTCTTGATTCGCTTGACGCTGCTG,–,–,–,1.09,–,–,1.23
CCGATTAACATCAGGTGATCACCTGATGTTAATCGGGTCTTGATTCGCTTGACGCTGCTG,–,2.18,–,1.32,1.9,2.86,–
CCGATTAACATCACAAAAATTCCTGATGTTAATCGGGTCTTGATTCGCTTGACGCTGCTG,–,–,–,1.5,1.01,2.38,–
CCGATTAACATCATTGTCCCTTCTGATGTTAATCGGGTCTTGATTCGCTTGACGCTGCTG,4.09,–,–,2.67,–,–,2.23
CCGATTAACATCAGGGGCCGTAATGATGTTAATCGGGTCTTGATTCGCTTGACGCTGCTG,1.75,–,–,2.32,–,–,1.66
CCGATTAACATCAGTCCCGCACTTGATGTTAATCGGGTCTTGATTCGCTTGACGCTGCTG,1.95,–,–,2.85,–,–,1.61
CCGATTAACATCACAAAAAATCCTGATGTTAATCGGGTCTTGATTCGCTTGACGCTGCTG,–,–,–,1.44,1.98,1.98,–
CCGATTAACATCAAAAAATTTTCTGATGTTAATCGGGTCTTGATTCGCTTGACGCTGCTG,–,1.98,–,1.49,2.15,2.72,–
CCGATTAACATCAAAAAGTTTCCTGATGTTAATCGGGTCTTGATTCGCTTGACGCTGCTG,–,–,–,1.68,1.42,2.43,–
CCGATTAACATCAAAATTTACCATGATGTTAATCGGGTCTTGATTCGCTTGACGCTGCTG,–,2.56,–,1.07,2.22,2.43,–
CCGATTAACATCAGAAAAATTCCTGATGTTAATCGGGTCTTGATTCGCTTGACGCTGCTG,–,–,–,2.21,1.71,2.97,–
CCGATTAACATCAGTTGTCCCGCTGATGTTAATCGGGTCTTGATTCGCTTGACGCTGCTG,1.89,–,–,1.16,–,–,1.69
CCGATTAACATCAGGACTTGCCCTGATGTTAATCGGGTCTTGATTCGCTTGACGCTGCTG,1.11,–,–,4.8,–,–,1.21
CCGATTAACATCAGAAAGTTTCCTGATGTTAATCGGGTCTTGATTCGCTTGACGCTGCTG,–,–,–,1.06,1.69,1.85,–
CCGATTAACATCAGGAACGTCCCTGATGTTAATCGGGTCTTGATTCGCTTGACGCTGCTG,3.14,–,–,5.01,–,–,3.25
CCGATTAACATCAGGAAACAACCTGATGTTAATCGGGTCTTGATTCGCTTGACGCTGCTG,–,–,–,2.89,1.61,1.07,–
CCGATTAACATCAAAAATTCCAGTGATGTTAATCGGGTCTTGATTCGCTTGACGCTGCTG,–,–,1.37,1.48,1.08,1.57,–
